About 8,800 targets were measured; listed, in parts, are those with a hit and a random draw of the rest. About 0.5% of all pairs of compound and target were hits.

UniProt Q13409, sequence (Q13409 whole entry, looked up): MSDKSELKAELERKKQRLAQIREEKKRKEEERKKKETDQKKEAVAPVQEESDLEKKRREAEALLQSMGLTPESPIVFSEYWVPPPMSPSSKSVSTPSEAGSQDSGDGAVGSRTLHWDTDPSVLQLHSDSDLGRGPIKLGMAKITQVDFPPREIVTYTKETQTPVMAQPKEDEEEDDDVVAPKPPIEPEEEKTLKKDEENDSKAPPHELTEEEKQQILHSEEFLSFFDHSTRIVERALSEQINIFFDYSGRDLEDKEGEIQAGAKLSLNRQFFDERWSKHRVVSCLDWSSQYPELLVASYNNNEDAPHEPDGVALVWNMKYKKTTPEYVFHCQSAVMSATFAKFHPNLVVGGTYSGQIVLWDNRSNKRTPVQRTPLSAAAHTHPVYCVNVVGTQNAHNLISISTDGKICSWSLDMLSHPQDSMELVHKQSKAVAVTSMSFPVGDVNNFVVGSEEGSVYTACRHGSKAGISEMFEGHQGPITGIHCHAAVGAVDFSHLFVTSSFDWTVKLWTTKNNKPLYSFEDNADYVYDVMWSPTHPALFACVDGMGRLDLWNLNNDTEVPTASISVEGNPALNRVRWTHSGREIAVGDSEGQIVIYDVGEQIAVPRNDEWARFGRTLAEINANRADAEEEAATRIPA
UniProt Q9NPA0, sequence (Q9NPA0 whole entry, looked up): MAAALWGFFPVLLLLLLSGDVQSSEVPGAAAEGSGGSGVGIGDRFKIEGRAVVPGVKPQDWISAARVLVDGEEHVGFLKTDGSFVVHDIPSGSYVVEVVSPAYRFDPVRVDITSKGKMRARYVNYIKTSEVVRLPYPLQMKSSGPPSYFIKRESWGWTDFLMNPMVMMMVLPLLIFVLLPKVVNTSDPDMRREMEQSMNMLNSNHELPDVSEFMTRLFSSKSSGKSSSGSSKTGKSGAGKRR
UniProt O95571, sequence (O95571 whole entry, looked up): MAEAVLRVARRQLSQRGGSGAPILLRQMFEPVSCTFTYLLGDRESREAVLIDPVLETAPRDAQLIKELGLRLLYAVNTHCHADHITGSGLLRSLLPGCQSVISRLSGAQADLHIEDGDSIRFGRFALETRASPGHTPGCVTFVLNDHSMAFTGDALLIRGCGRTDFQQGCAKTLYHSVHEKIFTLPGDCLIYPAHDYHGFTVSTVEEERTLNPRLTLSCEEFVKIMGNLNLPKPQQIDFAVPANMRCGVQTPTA
UniProt Q06547, sequence (Q06547 whole entry, looked up): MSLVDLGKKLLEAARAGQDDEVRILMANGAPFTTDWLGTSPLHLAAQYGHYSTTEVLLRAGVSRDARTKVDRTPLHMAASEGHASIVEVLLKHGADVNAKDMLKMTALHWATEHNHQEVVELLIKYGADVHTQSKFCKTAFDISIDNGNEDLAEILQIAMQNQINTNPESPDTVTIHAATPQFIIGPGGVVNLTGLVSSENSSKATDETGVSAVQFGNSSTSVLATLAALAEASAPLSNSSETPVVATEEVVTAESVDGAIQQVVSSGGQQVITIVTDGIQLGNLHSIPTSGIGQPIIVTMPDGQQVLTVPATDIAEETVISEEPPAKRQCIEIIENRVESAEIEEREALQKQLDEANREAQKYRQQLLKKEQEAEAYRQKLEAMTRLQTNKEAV
UniProt Q09472, sequence (Q09472 whole entry, looked up): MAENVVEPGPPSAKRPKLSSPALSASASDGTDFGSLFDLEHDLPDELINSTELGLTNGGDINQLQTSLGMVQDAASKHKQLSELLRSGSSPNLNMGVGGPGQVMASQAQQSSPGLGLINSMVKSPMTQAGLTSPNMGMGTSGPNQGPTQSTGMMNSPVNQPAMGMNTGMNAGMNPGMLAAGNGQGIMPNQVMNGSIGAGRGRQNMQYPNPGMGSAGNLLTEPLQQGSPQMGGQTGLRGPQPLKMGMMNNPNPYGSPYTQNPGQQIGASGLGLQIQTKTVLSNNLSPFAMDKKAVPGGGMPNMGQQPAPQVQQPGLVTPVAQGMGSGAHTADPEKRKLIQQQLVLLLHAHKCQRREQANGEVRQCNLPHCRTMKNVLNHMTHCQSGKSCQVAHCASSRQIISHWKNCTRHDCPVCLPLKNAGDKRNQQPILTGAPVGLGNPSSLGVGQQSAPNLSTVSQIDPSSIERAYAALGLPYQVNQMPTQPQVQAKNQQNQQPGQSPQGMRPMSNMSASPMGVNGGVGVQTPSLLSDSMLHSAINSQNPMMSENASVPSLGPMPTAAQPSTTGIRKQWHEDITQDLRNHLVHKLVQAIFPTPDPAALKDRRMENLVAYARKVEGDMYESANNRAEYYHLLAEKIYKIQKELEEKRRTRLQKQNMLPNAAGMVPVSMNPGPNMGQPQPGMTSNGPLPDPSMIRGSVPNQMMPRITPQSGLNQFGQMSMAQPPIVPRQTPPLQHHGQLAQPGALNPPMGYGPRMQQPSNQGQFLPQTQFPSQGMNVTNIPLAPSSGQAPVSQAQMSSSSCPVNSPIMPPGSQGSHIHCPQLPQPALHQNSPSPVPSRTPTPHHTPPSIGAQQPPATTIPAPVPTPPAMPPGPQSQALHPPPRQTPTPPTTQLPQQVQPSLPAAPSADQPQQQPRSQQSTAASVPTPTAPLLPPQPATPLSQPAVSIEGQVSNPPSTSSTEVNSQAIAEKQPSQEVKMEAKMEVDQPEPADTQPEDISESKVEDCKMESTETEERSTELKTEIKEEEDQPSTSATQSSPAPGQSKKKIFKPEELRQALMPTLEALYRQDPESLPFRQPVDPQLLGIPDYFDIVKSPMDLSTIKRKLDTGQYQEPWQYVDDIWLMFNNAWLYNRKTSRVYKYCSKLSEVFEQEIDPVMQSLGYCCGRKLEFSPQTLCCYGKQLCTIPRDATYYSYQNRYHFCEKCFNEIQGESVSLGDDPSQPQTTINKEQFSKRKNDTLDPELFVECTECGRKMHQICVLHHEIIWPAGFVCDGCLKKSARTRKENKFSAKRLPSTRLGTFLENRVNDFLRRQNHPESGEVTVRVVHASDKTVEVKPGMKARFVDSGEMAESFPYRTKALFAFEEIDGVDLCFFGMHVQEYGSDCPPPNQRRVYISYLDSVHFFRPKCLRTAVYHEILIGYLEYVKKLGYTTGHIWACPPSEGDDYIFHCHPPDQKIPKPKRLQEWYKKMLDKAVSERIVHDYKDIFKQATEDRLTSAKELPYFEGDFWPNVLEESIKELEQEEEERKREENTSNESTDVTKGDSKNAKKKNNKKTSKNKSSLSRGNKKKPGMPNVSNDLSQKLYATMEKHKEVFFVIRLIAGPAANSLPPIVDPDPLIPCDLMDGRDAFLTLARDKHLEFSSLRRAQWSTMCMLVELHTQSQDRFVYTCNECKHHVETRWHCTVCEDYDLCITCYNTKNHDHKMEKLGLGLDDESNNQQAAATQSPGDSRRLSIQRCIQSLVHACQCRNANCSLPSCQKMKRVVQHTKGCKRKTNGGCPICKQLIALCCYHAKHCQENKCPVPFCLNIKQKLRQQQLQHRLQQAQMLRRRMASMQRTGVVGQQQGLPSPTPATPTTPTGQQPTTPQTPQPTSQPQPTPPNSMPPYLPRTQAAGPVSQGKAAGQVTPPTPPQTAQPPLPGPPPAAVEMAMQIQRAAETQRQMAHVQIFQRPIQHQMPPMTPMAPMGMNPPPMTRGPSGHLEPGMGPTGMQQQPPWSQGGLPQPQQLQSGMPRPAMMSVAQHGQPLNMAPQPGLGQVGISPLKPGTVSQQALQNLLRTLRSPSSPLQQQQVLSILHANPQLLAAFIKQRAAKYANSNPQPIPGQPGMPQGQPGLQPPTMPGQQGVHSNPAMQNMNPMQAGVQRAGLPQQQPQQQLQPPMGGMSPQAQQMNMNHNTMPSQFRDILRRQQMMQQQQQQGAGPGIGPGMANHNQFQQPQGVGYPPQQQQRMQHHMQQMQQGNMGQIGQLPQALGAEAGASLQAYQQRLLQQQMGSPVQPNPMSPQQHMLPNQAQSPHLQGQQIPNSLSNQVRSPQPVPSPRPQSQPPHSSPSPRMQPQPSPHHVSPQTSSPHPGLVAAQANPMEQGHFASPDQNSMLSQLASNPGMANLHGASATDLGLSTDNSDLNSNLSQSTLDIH
UniProt P85037, sequence (P85037 whole entry, looked up): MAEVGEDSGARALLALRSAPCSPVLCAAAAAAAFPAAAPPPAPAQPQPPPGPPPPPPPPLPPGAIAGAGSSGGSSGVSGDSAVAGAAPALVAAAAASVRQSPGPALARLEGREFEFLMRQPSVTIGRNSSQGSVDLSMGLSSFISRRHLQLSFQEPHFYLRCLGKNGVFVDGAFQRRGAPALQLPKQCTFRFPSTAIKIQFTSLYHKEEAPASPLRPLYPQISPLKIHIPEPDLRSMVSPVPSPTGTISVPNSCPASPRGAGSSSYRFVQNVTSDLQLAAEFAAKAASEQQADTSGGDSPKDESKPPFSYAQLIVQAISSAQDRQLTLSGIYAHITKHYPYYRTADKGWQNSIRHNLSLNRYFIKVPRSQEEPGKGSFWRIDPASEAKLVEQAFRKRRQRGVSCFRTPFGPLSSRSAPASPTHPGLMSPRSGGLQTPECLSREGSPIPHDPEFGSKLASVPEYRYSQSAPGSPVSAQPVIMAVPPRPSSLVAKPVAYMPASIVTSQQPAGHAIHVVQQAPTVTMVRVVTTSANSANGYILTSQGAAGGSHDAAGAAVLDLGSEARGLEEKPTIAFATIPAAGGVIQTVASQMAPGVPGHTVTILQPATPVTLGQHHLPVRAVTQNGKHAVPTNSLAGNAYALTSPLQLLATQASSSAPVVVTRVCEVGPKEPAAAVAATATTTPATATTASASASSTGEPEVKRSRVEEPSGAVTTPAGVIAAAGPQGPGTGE
UniProt P0DPD7, sequence (P0DPD7 whole entry, looked up): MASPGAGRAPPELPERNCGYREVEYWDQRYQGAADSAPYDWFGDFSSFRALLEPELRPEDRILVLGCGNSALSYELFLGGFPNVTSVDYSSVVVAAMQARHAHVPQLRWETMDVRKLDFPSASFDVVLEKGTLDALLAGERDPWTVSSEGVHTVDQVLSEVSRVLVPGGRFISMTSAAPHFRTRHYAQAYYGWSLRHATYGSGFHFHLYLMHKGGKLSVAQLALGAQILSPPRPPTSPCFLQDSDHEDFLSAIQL

Compound in one assay: CCn1cc(-c2ccnc3[nH]c(-c4cccc(CN(C)C)c4)cc23)c(-c2ccc(NC(=O)N(C)C)cc2)n1
The assay is described as follows: log2 fold change, soluble protein after heating vs DMSO (PISA); higher = thermal stabilisation; K562 lysate, 10 uM; active = over 0.2 and 3.5 SD of the protein, either way, in both replicates (recomputed). In short, it runs like this: (§1)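 Following dounce homogenisation of K562 pellets in PBS pH 7.4 with 1 mM MgCl2, crude extract at 1 mg/mL protein was incubated for 30 min with 10 μM compound. Aliquots were then heated for 3 min over 48°C-58°C and pooled, NP-40 was added to 0.5% at 4°C, and soluble protein was recovered as the supernatant at 21,000xg for 90 min. Channel-sum-equalised TMTpro 16plex LC-MS/MS quantified this protein. Each value, from duplicates, is a log-two fold change in thermal stability relative to solvent controls.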
On to GEMIN4 (UniProt P57678), for which the log2 fold change was -0.168 (inactive).

With ERAL1 (UniProt O75616), the log2 fold change was -0.065 (inactive).

Consider EMC7 (UniProt Q9NPA0), for which the log2 fold change is -0.37 (active).

On to EED, A0A5F9ZI63, for which the log2 fold change is -0.047 (inactive).

Take FAM118B (UniProt Q9BPY3): the log2 fold change was -0.03 (inactive).

For GBF1 (UniProt Q92538), the log2 fold change is -0.011 (inactive).

As to FAT2 (UniProt Q9NYQ8), the log2 fold change is -0.487 (inactive).

Turning to FLT4 (UniProt P35916), the log2 fold change is 0.018 (inactive).

As to ERLIN1 (UniProt O75477), the log2 fold change is 1.01 (inactive).

Take EAPP (UniProt Q56P03): the log2 fold change is -0.085 (inactive).

Turning to GIGYF2 (UniProt Q6Y7W6), the log2 fold change was 0.028 (inactive).

As for FOXK1 (UniProt P85037), the log2 fold change is -0.014 (inactive).

Regarding GAPDH (UniProt P04406), the log2 fold change was 0.042 (inactive).

Turning to EEF1AKMT4 (UniProt P0DPD7), the log2 fold change was -0.129 (inactive).

Turning to FYCO1 isoform 4 (UniProt Q9BQS8), the log2 fold change is -0.104 (inactive).

As to ETHE1 (UniProt O95571), the log2 fold change was 0.044 (inactive).

FBXO22 (UniProt Q8NEZ5): the log2 fold change was -0.002 (inactive).

Consider EP300 (UniProt Q09472), for which the log2 fold change was -0.151 (inactive).

As to GEMIN2 (UniProt O14893), the log2 fold change is -0.052 (inactive).

Take DYNC1I2 isoform 2 (UniProt Q13409): the log2 fold change is -0.022 (inactive).

DYNC1I2 isoform 5 (UniProt Q13409): the log2 fold change is -0.017 (inactive).

Regarding FBXO45 (UniProt P0C2W1), the log2 fold change was -0.002 (inactive).

EPB41, A0A2R8Y783: the log2 fold change was -0.136 (inactive).

Take FYN (UniProt P06241): the log2 fold change was 0.048 (inactive).

As to GAA (UniProt P10253), the log2 fold change is 0.122 (inactive).

With FXR2 (UniProt P51116), the log2 fold change is 0.007 (inactive).

Regarding FPGT (UniProt O14772), the log2 fold change is 0.415 (active).

As to FHOD1 (UniProt Q9Y613), the log2 fold change was 0.013 (inactive).

EFCAB14 (UniProt O75071): the log2 fold change was -0.058 (inactive).

As to DSN1 (UniProt Q9H410), the log2 fold change is -0.017 (inactive).

For the target FAM83D (UniProt Q9H4H8), the log2 fold change is -0.052 (inactive).

Take EWSR1 isoform 5 (UniProt Q01844): the log2 fold change is -0.019 (inactive).

For FAM83A (UniProt Q86UY5), the log2 fold change is 0.103 (inactive).

For the target GABPB1 isoform 3 (UniProt Q06547), the log2 fold change is -0.042 (inactive).

Take DUS2 (UniProt Q9NX74): the log2 fold change was -0.095 (inactive).

For EIF2AK2 (UniProt P19525), the log2 fold change was -0.081 (inactive).

Compound in another assay: CN1CCC(CNc2ccc3ncc(-c4cccc(OC(F)(F)F)c4)n3n2)CC1
Described as above. Summed up:
as §1
GEMIN4 (UniProt P57678): the log2 fold change is -0.091 (inactive).

Take ERAL1 (UniProt O75616): the log2 fold change is -0.359 (active).

As for EMC7 (UniProt Q9NPA0), the log2 fold change is 0.125 (inactive).

Consider EED, A0A5F9ZI63, for which the log2 fold change is 0.049 (inactive).

FAM118B (UniProt Q9BPY3): the log2 fold change was -0.027 (inactive).

As for GBF1 (UniProt Q92538), the log2 fold change was -0.046 (inactive).

Turning to FAT2 (UniProt Q9NYQ8), the log2 fold change is 0.248 (inactive).

Regarding FLT4 (UniProt P35916), the log2 fold change was 0.08 (inactive).

With ERLIN1 (UniProt O75477), the log2 fold change is -0.059 (inactive).

With EAPP (UniProt Q56P03), the log2 fold change was -0.092 (inactive).

Turning to GIGYF2 (UniProt Q6Y7W6), the log2 fold change was -0.055 (inactive).

As for FOXK1 (UniProt P85037), the log2 fold change was 0.026 (inactive).

On to GAPDH (UniProt P04406), for which the log2 fold change was -0.032 (inactive).

On to EEF1AKMT4 (UniProt P0DPD7), for which the log2 fold change is 0.052 (inactive).

Consider FYCO1 isoform 4 (UniProt Q9BQS8), for which the log2 fold change was 0.063 (inactive).

In the case of ETHE1 (UniProt O95571), the log2 fold change was 0.003 (inactive).

As for FBXO22 (UniProt Q8NEZ5), the log2 fold change was -0.008 (inactive).

As to EP300 (UniProt Q09472), the log2 fold change was 0.058 (inactive).

With GEMIN2 (UniProt O14893), the log2 fold change is 0.029 (inactive).

Turning to DYNC1I2 isoform 2 (UniProt Q13409), the log2 fold change was 0.082 (inactive).

For the target DYNC1I2 isoform 5 (UniProt Q13409), the log2 fold change is 0.017 (inactive).

Turning to FBXO45 (UniProt P0C2W1), the log2 fold change was 0.037 (inactive).

As for EPB41, A0A2R8Y783, the log2 fold change was -0.048 (inactive).

As for FYN (UniProt P06241), the log2 fold change is 0.22 (inactive).

With GAA (UniProt P10253), the log2 fold change is 0.027 (inactive).

As for FXR2 (UniProt P51116), the log2 fold change was -0.076 (inactive).

In the case of FPGT (UniProt O14772), the log2 fold change is -0.054 (inactive).

Regarding FHOD1 (UniProt Q9Y613), the log2 fold change was -0.017 (inactive).

Take EFCAB14 (UniProt O75071): the log2 fold change is 0.047 (inactive).

As to DSN1 (UniProt Q9H410), the log2 fold change is 0.01 (inactive).

For the target FAM83D (UniProt Q9H4H8), the log2 fold change is 0.029 (inactive).

For EWSR1 isoform 5 (UniProt Q01844), the log2 fold change is 0.021 (inactive).

Turning to FAM83A (UniProt Q86UY5), the log2 fold change is 0.06 (inactive).

In the case of GABPB1 isoform 3 (UniProt Q06547), the log2 fold change was -0.028 (inactive).

For DUS2 (UniProt Q9NX74), the log2 fold change was 0.023 (inactive).

Regarding EIF2AK2 (UniProt P19525), the log2 fold change was 0.067 (inactive).

For the origin of these results see the supplement of paper PMC10849652.
